# This is part of a sample that, as a whole, favours compounds with a hit. Of some 79,000 tested, about 15% had one in any assay. Values without a mark were called inactive. The source made the active and inactive calls. No stated cut-off is given here; in the data, active means growth inhibition above about 70%; inactive means the rest.
# Columns and labels:
# [1] = NCI Yeast Anticancer Drug Screen. Data for the rad52 strain (AID 147);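 further: 0% = growth of vehicle-treated control cultures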; details: S. cerevisiae rad52 mutant growth inhibition, stronger effect = higher value
# How it was run: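 DNA repair-defective yeast; compound exposure; growth scored against vehicle controls.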
# [2] = NCI Yeast Anticancer Drug Screen. Data for the wt1 strain (AID 149);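 further: 0% = growth of vehicle-treated wt1 cultures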; details: S. cerevisiae wt1 strain (SPY 50644) growth inhibition, stronger effect = higher value
# How it was run: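 Yeast wt1 strain exposed to compounds; growth inhibition measured relative to vehicle-treated controls.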
# [3] = NCI Yeast Anticancer Drug Screen. Data for the rad50EPP+ strain (AID 151);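 further: 0% = growth of vehicle-treated control cultures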; details: S. cerevisiae rad50 mutant strain, stronger effect = higher value
# How it was run: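 rad50EPP+ yeast treated with test compounds. Readout: growth vs vehicle control.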
# [4] = NCI Yeast Anticancer Drug Screen. Data for the mgt1 strain (AID 153); details: S. cerevisiae mgt1 mutant growth inhibition, stronger effect = higher value
# How it was run: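 Growth inhibition relative to vehicle controls was scored for the mgt1 yeast strain after compound exposure.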
# [5] = NCI Yeast Anticancer Drug Screen. Data for the mec2-1 strain (AID 157); details: S. cerevisiae mec2-1 strain, stronger effect = higher value
# How it was run: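 Growth inhibition is read against vehicle-treated controls after compound exposure of the mec2-1 yeast strain, which is defective in DNA damage repair or cell cycle control.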
# [6] = NCI Yeast Anticancer Drug Screen. Data for the rad14 strain (AID 159);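 further: 0% = growth of vehicle-treated control cultures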; details: S. cerevisiae rad14 strain growth inhibition, stronger effect = higher value
# How it was run: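 Yeast cells carrying a defined DNA-repair defect were exposed to compounds, and growth inhibition was calculated relative to vehicle-treated control cultures.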
# [7] = NCI Yeast Anticancer Drug Screen. Data for the sgs1 mgt1 strain (AID 161);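 further: 0% = growth of cultures given vehicle only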; details: S. cerevisiae sgs1 mgt1 strain, stronger effect = higher value
# How it was run: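 Percent growth inhibition was derived by comparing compound-exposed mutant yeast with vehicle-exposed cultures. The strain carries alterations in DNA damage repair.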
# [8] = NCI Yeast Anticancer Drug Screen. Data for the CLN2oe strain (AID 163);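 further: 0% = growth of vehicle-only control cultures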; details: S. cerevisiae CLN2oe strain, stronger effect = higher value
# How it was run: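 Compound-treated yeast; growth vs vehicle ctrl = % inhibition. Genetically altered strain (cell-cycle control).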
# [9] = NCI Yeast Anticancer Drug Screen. Data for the cln2 rad14 strain (AID 165);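 further: 0% = growth equal to vehicle treated cultures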; details: S. cerevisiae cln2 rad14 strain, stronger effect = higher value
# How it was run: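 Growth inhibition, relative to vehicle-treated controls, is the read-out. The test organism is a yeast strain with defined genetic alterations, cln2 rad14.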
# [10] = NCI Yeast Anticancer Drug Screen. Data for the bub3 strain (AID 167); details: S. cerevisiae bub3 mutant strain, stronger effect = higher value
# How it was run: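 Compounds were applied to a genetically altered yeast strain carrying a cell-cycle control defect. Growth inhibition was scored against vehicle-treated controls.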
# [11] = NCI Yeast Anticancer Drug Screen. Data for the wt2 strain (AID 169);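 further: 0% = growth of vehicle-treated yeast cultures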; details: S. cerevisiae wt2 strain growth inhibition, stronger effect = higher value
# How it was run: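 Compound exposure of yeast; growth compared with vehicle controls; inhibition reported.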
# [12] = NCI Yeast Anticancer Drug Screen. Data for the mlh1 strain (AID 171);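 further: 0% = growth of vehicle-treated control cultures of the same strain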; details: S. cerevisiae mlh1 strain growth inhibition, stronger effect = higher value
# How it was run: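 Compounds are applied to a genetically altered yeast strain, and its growth is compared with that of vehicle-treated cultures to give percent inhibition.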
# [13] = NCI Yeast Anticancer Drug Screen. Data for the sgs1 strain (AID 173);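 further: 0% = growth of vehicle-only control cultures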; details: S. cerevisiae sgs1 mutant, stronger effect = higher value
# How it was run: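 Compounds applied to genetically altered yeast; growth compared with vehicle-treated cultures to give % inhibition.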
# [14] = NCI Yeast Anticancer Drug Screen. Data for the mlh1 rad18 strain (AID 175); details: S. cerevisiae mlh1 rad18 strain growth inhibition, stronger effect = higher value
# How it was run: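 Cells of a genetically altered yeast strain, deficient in DNA damage repair, were treated with compound. Their growth was then compared with that of vehicle-treated cultures to give inhibition.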
# [15] = NCI Yeast Anticancer Drug Screen. Data for the rad18 strain (AID 177); details: S. cerevisiae rad18 mutant growth inhibition, stronger effect = higher value
# How it was run: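 Compounds are applied to a repair-deficient yeast strain, and growth is compared with that of vehicle-treated cultures to give percent inhibition.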
# [16] = NCI Yeast Anticancer Drug Screen. Data for the rad50 strain (AID 155);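 further: 0% = growth of vehicle-only cultures of the same strain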; details: S. cerevisiae rad50 strain growth inhibition, stronger effect = higher value
# How it was run: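 Yeast carrying a defined DNA repair defect were exposed to test compounds, and growth was compared with vehicle-treated controls to give percent inhibition.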
# [17] = at 5.0 µM (retest, dose inferred, filed as 0.5)
# [18] = at 50.0 µM (retest, dose inferred, filed as 5.0)
smiles,measurement,setting,value
CCCCOC(=O)N[C@H]1CCc2cc(OC)c(OC)c(OC)c2-c2ccc(SC)c(=O)cc21,growth inhibition,[1]; at 1.2 µM,-2%
same,growth inhibition,[1]; at 3.7 µM,1%
same,growth inhibition,[1]; at 11.0 µM,6%
same,growth inhibition,[1]; at 33.0 µM,36%
same,growth inhibition,[1]; at 100.0 µM,77% (active)
same,growth inhibition,[2]; at 1.2 µM,-2%
same,growth inhibition,[2]; at 3.7 µM,-3%
same,growth inhibition,[2]; at 11.0 µM,-4%
same,growth inhibition,[2]; at 33.0 µM,3%
same,growth inhibition,[2]; at 100.0 µM,55%
same,growth inhibition,[3]; at 1.2 µM,1%
same,growth inhibition,[3]; at 3.7 µM,-1%
same,growth inhibition,[3]; at 11.0 µM,-4%
same,growth inhibition,[3]; at 33.0 µM,-6%
same,growth inhibition,[3]; at 100.0 µM,-11%
same,growth inhibition,[4]; at 1.2 µM,-5%
same,growth inhibition,[4]; at 3.7 µM,-3%
same,growth inhibition,[4]; at 11.0 µM,-1%
same,growth inhibition,[4]; at 33.0 µM,49%
same,growth inhibition,[4]; at 100.0 µM,77% (active)
same,growth inhibition,[5]; at 1.2 µM,-6%
same,growth inhibition,[5]; at 3.7 µM,-3%
same,growth inhibition,[5]; [17],-19%
same,growth inhibition,[5]; at 11.0 µM,-2%
same,growth inhibition,[5]; at 33.0 µM,15%
same,growth inhibition,[5]; [18],48%
same,growth inhibition,[5]; at 50.0 µM,53%
same,growth inhibition,[5]; at 100.0 µM,81% (active)
same,growth inhibition,[6]; at 1.2 µM,-1%
same,growth inhibition,[6]; at 3.7 µM,2%
same,growth inhibition,[6]; at 11.0 µM,7%
same,growth inhibition,[6]; at 33.0 µM,49%
same,growth inhibition,[6]; at 100.0 µM,84% (active)
same,growth inhibition,[7]; [17],3%
same,growth inhibition,[7]; [18],-13%
same,growth inhibition,[7]; at 50.0 µM,82.5% (active)
same,growth inhibition,[8]; at 1.2 µM,-2%
same,growth inhibition,[8]; at 3.7 µM,-5%
same,growth inhibition,[8]; at 11.0 µM,-1%
same,growth inhibition,[8]; at 33.0 µM,30%
same,growth inhibition,[8]; at 100.0 µM,79% (active)
same,growth inhibition,[9]; [17],-17%
same,growth inhibition,[9]; [18],60%
same,growth inhibition,[9]; at 50.0 µM,58.3%
same,growth inhibition,[10]; at 1.2 µM,-9%
same,growth inhibition,[10]; at 3.7 µM,-8%
same,growth inhibition,[10]; [17],0%
same,growth inhibition,[10]; at 11.0 µM,-5%
same,growth inhibition,[10]; at 33.0 µM,2%
same,growth inhibition,[10]; [18],55%
same,growth inhibition,[10]; at 50.0 µM,77.8% (active)
same,growth inhibition,[10]; at 100.0 µM,81% (active)
same,growth inhibition,[11]; at 1.2 µM,-2%
same,growth inhibition,[11]; at 3.7 µM,-3%
same,growth inhibition,[11]; at 11.0 µM,-1%
same,growth inhibition,[11]; at 33.0 µM,29%
same,growth inhibition,[11]; at 100.0 µM,86% (active)
same,growth inhibition,[12]; at 1.2 µM,-4%
same,growth inhibition,[12]; at 3.7 µM,-3%
same,growth inhibition,[12]; at 11.0 µM,2%
same,growth inhibition,[12]; at 33.0 µM,27%
same,growth inhibition,[12]; at 100.0 µM,90% (active)
same,growth inhibition,[13]; at 1.2 µM,-3%
same,growth inhibition,[13]; at 3.7 µM,-5%
same,growth inhibition,[13]; at 11.0 µM,2%
same,growth inhibition,[13]; at 33.0 µM,38%
same,growth inhibition,[13]; at 100.0 µM,89% (active)
same,growth inhibition,[14]; [17],-12%
same,growth inhibition,[14]; [18],47%
same,growth inhibition,[14]; at 50.0 µM,92.9% (active)
same,growth inhibition,[15]; at 1.2 µM,-1%
same,growth inhibition,[15]; at 3.7 µM,0%
same,growth inhibition,[15]; at 11.0 µM,7%
same,growth inhibition,[15]; at 33.0 µM,26%
same,growth inhibition,[15]; at 100.0 µM,80% (active)
Cc1ccc(S/N=C\c2ccccc2O)cc1,growth inhibition,[1]; at 1.2 µM,1%
same,growth inhibition,[1]; at 3.7 µM,-6%
same,growth inhibition,[1]; at 11.0 µM,-3%
same,growth inhibition,[1]; at 33.0 µM,0%
same,growth inhibition,[1]; at 100.0 µM,8%
same,growth inhibition,[2]; at 1.2 µM,-1%
same,growth inhibition,[2]; at 3.7 µM,0%
same,growth inhibition,[2]; at 11.0 µM,0%
same,growth inhibition,[2]; at 33.0 µM,1%
same,growth inhibition,[2]; at 100.0 µM,1%
same,growth inhibition,[3]; at 1.2 µM,4%
same,growth inhibition,[3]; at 3.7 µM,3%
same,growth inhibition,[3]; at 11.0 µM,6%
same,growth inhibition,[3]; at 33.0 µM,17%
same,growth inhibition,[3]; at 100.0 µM,35%
same,growth inhibition,[4]; at 1.2 µM,2%
same,growth inhibition,[4]; at 3.7 µM,-1%
same,growth inhibition,[4]; at 11.0 µM,1%
same,growth inhibition,[4]; at 33.0 µM,7%
same,growth inhibition,[4]; at 100.0 µM,-1%
same,growth inhibition,[16]; at 1.2 µM,-2%
same,growth inhibition,[16]; at 3.7 µM,-12%
same,growth inhibition,[16]; [17],-130%
same,growth inhibition,[16]; at 11.0 µM,2%
same,growth inhibition,[16]; at 33.0 µM,12%
same,growth inhibition,[16]; [18],79% (active)
same,growth inhibition,[16]; at 50.0 µM,89.6% (active)
same,growth inhibition,[16]; at 100.0 µM,6%
same,growth inhibition,[5]; at 1.2 µM,0%
same,growth inhibition,[5]; at 3.7 µM,3%
same,growth inhibition,[5]; [17],-48%
same,growth inhibition,[5]; at 11.0 µM,-11%
same,growth inhibition,[5]; at 33.0 µM,-1%
same,growth inhibition,[5]; [18],-4%
same,growth inhibition,[5]; at 50.0 µM,73.6% (active)
same,growth inhibition,[5]; at 100.0 µM,7%
same,growth inhibition,[7]; [17],-59%
same,growth inhibition,[7]; [18],53%
same,growth inhibition,[7]; at 50.0 µM,62%
same,growth inhibition,[8]; at 1.2 µM,2%
same,growth inhibition,[8]; at 3.7 µM,1%
same,growth inhibition,[8]; at 11.0 µM,2%
same,growth inhibition,[8]; at 33.0 µM,2%
same,growth inhibition,[8]; at 100.0 µM,4%
same,growth inhibition,[9]; [17],-58%
same,growth inhibition,[9]; [18],-23%
same,growth inhibition,[9]; at 50.0 µM,34.9%
same,growth inhibition,[10]; at 1.2 µM,-4%
same,growth inhibition,[10]; at 3.7 µM,-6%
same,growth inhibition,[10]; [17],-59%
same,growth inhibition,[10]; at 11.0 µM,-2%
same,growth inhibition,[10]; at 33.0 µM,-5%
same,growth inhibition,[10]; [18],47%
same,growth inhibition,[10]; at 50.0 µM,76.5% (active)
same,growth inhibition,[10]; at 100.0 µM,4%
same,growth inhibition,[11]; at 1.2 µM,4%
same,growth inhibition,[11]; at 3.7 µM,4%
same,growth inhibition,[11]; at 11.0 µM,5%
same,growth inhibition,[11]; at 33.0 µM,0%
same,growth inhibition,[11]; at 100.0 µM,-1%
same,growth inhibition,[12]; at 1.2 µM,9%
same,growth inhibition,[12]; at 3.7 µM,2%
same,growth inhibition,[12]; at 11.0 µM,-2%
same,growth inhibition,[12]; at 33.0 µM,0%
same,growth inhibition,[12]; at 100.0 µM,1%
same,growth inhibition,[13]; at 1.2 µM,3%
same,growth inhibition,[13]; at 3.7 µM,7%
same,growth inhibition,[13]; at 11.0 µM,7%
same,growth inhibition,[13]; at 33.0 µM,9%
same,growth inhibition,[13]; at 100.0 µM,6%
same,growth inhibition,[14]; [17],-112%
same,growth inhibition,[14]; [18],31%
same,growth inhibition,[14]; at 50.0 µM,94.3% (active)
same,growth inhibition,[15]; at 1.2 µM,-1%
same,growth inhibition,[15]; at 3.7 µM,0%
same,growth inhibition,[15]; at 11.0 µM,0%
same,growth inhibition,[15]; at 33.0 µM,1%
same,growth inhibition,[15]; at 100.0 µM,9%
